Compound activity (PubChem BioAssay)
A1 inh – caspase 3/7 activation in MEF A1-2A-BIM cells, primary screen, A1 inhibitor project, cell-based, luminescence, HTS. Caspase-Glo 3/7 luminescence, 3 h; percent of clofoctol response, vehicle zero. caspase activation, % (test concentration not listed). 0.066% of 330,000 active;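 active = over half of replicate activation scores above 10%, or exactly half above 10 with the replicate mean above 10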
CHT block – inhibitors of human choline transporter CHT; CHT-expressing cells, membrane potential dye, choline response; active compounds read low; B-score at 10 µM; 0.86% of 310,000 active; AID 488975, 2010;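 active = B-score over 3 SD under the library average, and starting fluorescence ratio not unusually high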;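 note: choline stimulus applied at its EC90 after an EC20 pre-addition; B-score computed on integrated fluorescence ratio after choline addition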
Target sequence (Q9GZV3 whole entry, looked up): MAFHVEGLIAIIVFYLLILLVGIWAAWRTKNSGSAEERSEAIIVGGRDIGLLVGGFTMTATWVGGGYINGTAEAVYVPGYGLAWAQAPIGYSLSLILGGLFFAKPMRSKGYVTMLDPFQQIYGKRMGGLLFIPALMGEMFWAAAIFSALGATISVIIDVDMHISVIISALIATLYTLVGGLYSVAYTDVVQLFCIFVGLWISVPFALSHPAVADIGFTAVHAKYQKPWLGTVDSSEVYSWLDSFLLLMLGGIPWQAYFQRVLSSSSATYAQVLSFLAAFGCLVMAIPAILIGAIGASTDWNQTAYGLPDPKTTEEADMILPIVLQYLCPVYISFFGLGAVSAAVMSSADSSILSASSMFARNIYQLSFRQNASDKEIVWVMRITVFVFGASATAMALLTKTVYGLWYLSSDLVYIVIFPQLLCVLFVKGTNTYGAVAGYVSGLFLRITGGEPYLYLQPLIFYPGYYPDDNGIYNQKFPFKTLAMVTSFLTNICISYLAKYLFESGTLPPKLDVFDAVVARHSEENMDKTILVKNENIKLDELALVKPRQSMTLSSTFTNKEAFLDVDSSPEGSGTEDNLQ
NALP3 yeast inh – NALP3 inflammasome inhibitors in reconstituted yeast, primary screen, luminescence, uHTS; 0.39% of 330,000 active; inhibition, % at 10 µM; Yeast reconstituted NLRP3/ASC/caspase-1, beta-gal luminescence, 24 h;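 active = inhibition of 50% or more; inactive = inhibition below 50%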
NALP1 yeast inh – NALP1 inflammasome inhibitors in reconstituted yeast, colorimetric, S. cerevisiae, triplicate retest; 0.61% of 280,000 active; AID 2071, 2009; inhibition, % at 10 µM; S. cerevisiae NALP1/ASC/caspase-1 growth, X-gal OD620, 72 h; in the data active = inhibition mostly above about 24%, no sharp cut-off; inactive = mostly below about 32%
CHT PAM – CHT positive allosteric modulators, primary screen, cell-based, membrane potential dye, choline EC20 | High affinity choline transporter 1 (Homo sapiens), Q9GZV3 | CHT-expressing cells; active compounds read high; LV-AA mutant CHT in HEK293 cells | B-score at 10 µM | 0.49% of 310,000 active;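 active = initial fluorescence not abnormally high and integrated response B-score, plate-corrected, over 3 SD above library mean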
Mot1-301 SUMO – yeast Mot1-301 growth rescue at high temperature, primary screen, SUMOylation pathway inhibitor project, S. cerevisiae, ATP luminescence, 38.5C. S. cerevisiae Mot1-301 growth rescue; percent above DMSO median, 100 means doubled. growth rescue, % at 18.8 µM. 1% of 320,000 active. AID 2716, 2010;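 active = every valid replicate shows activation above 250% relative to neutral control wells; inactive = the rest, any valid replicate at or below 250%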
Numbers stand for hits; 0 = inactive; - = no result given. An excerpt weighted towards active compounds, which were near 3% of everything screened.

SMILES | A1 inh | CHT block | NALP3 yeast inh | NALP1 yeast inh | CHT PAM | Mot1-301 SUMO
O=Cc1cc(N=Nc2ccc(S(=O)(=O)O)cc2)ccc1O | 0 | 0 | 0 | - | 0 | 0
Clc1cccc(N/N=C/c2ccc(N3CCOCC3)cc2)c1 | 0 | 0 | 0 | 0 | 0 | 326
COc1ccc(C(C)NCCC(c2ccc(OC(C)C)cc2)c2ccccc2OC)cc1 (centres undefined) | 0 | 0 | 0 | 0 | 7.7 | 0
CCOc1cc(N2CCOCC2)c(OCC)cc1NC(=O)c1cnccn1 | 0 | - | 0 | - | - | 0
CC(C)[n+]1ccn(C2=C([O-])c3ccccc3C(=O)/C2=N\S(=O)(=O)c2ccccc2)c1 | 0 | 0 | 0 | 36 | 0 | 0
CCN(Cc1nc(-c2ccc(OC)c(OC)c2)no1)C(=O)c1ccc2c(c1)OCO2 | 0 | 0 | 0 | 0 | 0 | 0
C1=C(c2sc3ccccc3c2-c2ccc(OCCN3CCOCC3)cc2)CCCC1 | 0 | - | 0 | - | - | 0
CCN1CCN(C(=S)NC(=O)c2cccs2)CC1 | 0 | 0 | 0 | 0 | 0 | 0
C=CCNC(=O)C1CC1(c1ccc(C)cc1)c1ccc(C)cc1 (centres undefined) | 0 | 0 | 0 | 0 | 0 | 0
Cn1c(-c2c(N)n(CCCc3ccccc3)c3nc4ccccc4nc23)nc2ccccc21 | - | - | - | 41 | - | -
Cc1ccc(COC(=O)c2cc([N+](=O)[O-])ccc2N2CCOCC2)cc1 | 0 | 0 | 0 | 0 | 6.4 | 0
COc1ccc(S(=O)(=O)N(C)CC(=O)NC2CC2)cc1OC | 0 | 0 | 0 | 0 | 0 | 0
O=C(Nc1ccc(S(=O)(=O)NCc2ccccc2)cc1)C1CCCCC1 | 0 | 0 | 0 | 32 | 0 | 0
Cc1cccc(C)c1OCc1cc(C(=O)N2CCN3CCCC3C2)no1 (centres undefined) | 0 | 0 | 0 | 0 | 0 | 0
O=c1c(-c2ccco2)[n+]([O-])c2ccccc2n1OCc1ccccc1 | 0 | 0 | 0 | 37 | 0 | 0
CC1C(=O)C(C)C(c2ccco2)NC1c1ccco1 (centres undefined) | 0 | 0 | 0 | 0 | 0 | 0
COc1ccccc1N1C(=O)c2cccc3c(Cl)ccc(c23)C1=O | 7.8 | 0 | 0 | 0 | 0 | 0
COCCNC(=S)N1CCc2cc(OC)c(OC)cc2C1c1cccs1 (centres undefined) | 0 | 0 | 0 | 24 | 0 | 0
CN1CCN(C(=O)c2ccccc2NC(=O)c2ccccc2)CC1 | 0 | 0 | 0 | 0 | 0 | 0
COc1ccc(Nc2nc(-c3cccs3)nc3ccccc23)cc1S(=O)(=O)N1CCOCC1 | 0 | 0 | 0 | - | 0 | 0
Cc1nc2c(-c3ccc(F)cc3)c(C)nn2c(C)c1CCC(=O)Nc1ccccc1F | 0 | 0 | 0 | - | 0 | 0
CC1CCN(c2oc(Cc3cccc4ccccc34)nc2C#N)CC1 | 0 | 0 | 0 | 0 | 0 | 0
CCOc1ccc(N2C(=O)CC(N)C2=O)cc1 (centres undefined) | 0 | 0 | 0 | 94 | 0 | 0
Clc1ccc(CO/N=C2\CCCc3nonc32)cc1 | 0 | 0 | 0 | 0 | 0 | 0
NC(=O)C1CCN(C(=O)COCc2cc(-c3ccc4c(c3)OCO4)on2)CC1 | 0 | 0 | 0 | 0 | 0 | 0
SMILES | A1 inh | CHT block | NALP3 yeast inh | NALP1 yeast inh | CHT PAM | Mot1-301 SUMO
COC(CNc1nc(SC)nc2sc3c(c12)CCN(C)C3)OC | 0 | 0 | 0 | 0 | 0 | 0
Cc1ccc(NC(=S)Nc2cccc3cnccc23)cc1 | 0 | 0 | 0 | 0 | 0 | 0
COCCCN1CCN(C2Cc3ccccc3Sc3ccc(Cl)cc32)CC1 (centres undefined) | 0 | 0 | 0 | 53.6 | 0 | 0
CC1CC(C)CN(CCC(=O)Nc2ccc(Br)cc2)C1 (centres undefined) | 0 | 0 | 0 | 0 | 0 | 0
CN(C)S(=O)(=O)c1cccc(NC(=O)COC(=O)c2ccc3ccccc3n2)c1 | 0 | - | 0 | - | - | 0
Cc1cc(S(=O)(=O)c2ccc([N+](=O)[O-])cn2)ccc1Br | 0 | 0 | 0 | - | 0 | 379
